PolyA inh: polyadenylation inhibitors in yeast reporter cells, primary screen, luminescence, S. cerevisiae; S. cerevisiae SKY197-pL101 polyadenylation reporter, beta-gal luminescence; efflux-impaired pdr1/pdr3 knockout yeast; score 100 = 6 SD above DMSO; activity score, % at 12 µM; hit rate 0.02% among 300,000;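 active = lowest replicate activity score at least 50, where 100 means six control SD above control mean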;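 also: yeast exposed to compound for 9 h at 30 °C; higher score means more reporter readthrough which indicates perturbed polyadenylation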
NALP3 yeast inh: NALP3 inflammasome inhibitors in reconstituted yeast, primary screen, luminescence, uHTS | Yeast reconstituted NLRP3/ASC/caspase-1, beta-gal luminescence, 24 h | inhibition, % at 10 µM | hit rate 0.39% among 330,000 | AID 2825, 2010;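 active = inhibition of 50% or more; inactive = inhibition below 50%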;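 also: plate controls were induced DMSO wells for no effect and uninduced yeast grown without galactose for full effect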
Mot1-301 SUMO: yeast Mot1-301 growth rescue at high temperature, primary screen, SUMOylation pathway inhibitor project, S. cerevisiae, ATP luminescence, 38.5C | S. cerevisiae Mot1-301 growth rescue; percent above DMSO median, 100 means doubled | growth rescue, % at 18.8 µM | hit rate 1% among 320,000 | AID 2716, 2010;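 active = every valid replicate shows activation above 250% relative to neutral control wells; inactive = the rest, any valid replicate at or below 250%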;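 also: OY570 slx delta 5 strain wells were the positive control but not used for scaling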
NALP1 yeast inh: NALP1 inflammasome inhibitors in reconstituted yeast, colorimetric, S. cerevisiae, triplicate retest. AID 2071, 2009. S. cerevisiae NALP1/ASC/caspase-1 growth, X-gal OD620, 72 h. inhibition, % at 10 µM. hit rate 0.61% among 280,000; in the data active = inhibition mostly above about 24%, no sharp cut-off; inactive = mostly below about 32%
* marks the source's active call; other numbers are inactive results. In the library only some 1.8% were active in any assay of this set; here they are far more common.

How did COc1c(Cl)cnn(-c2ccc(Cl)c(Cl)c2)c1=O do in these assays?
PolyA inh: -3.4; NALP3 yeast inh: 15.6; Mot1-301 SUMO: 20.7; NALP1 yeast inh: 37.3*

Results for COc1ccccc1N(C)S(=O)(=O)c1ccc(C(=O)Nc2ccc3nc(C)sc3c2)cc1 ?
PolyA inh: -3.2; NALP3 yeast inh: 10.1; Mot1-301 SUMO: 0.4; NALP1 yeast inh: 18.3

Results for Cc1c(NC(=O)C(C)Sc2n[nH]c(N)n2)c(=O)n(-c2ccccc2)n1C (stereo unspecified) ?
PolyA inh: 0.2; NALP3 yeast inh: 0.2; Mot1-301 SUMO: 0.7; NALP1 yeast inh: 38.4*

How did C/C(=C\C(=O)c1ccc(F)cc1)Nc1ccc(N2CCOCC2)cc1 do in these assays?
PolyA inh: 10.5; NALP3 yeast inh: 16.2; Mot1-301 SUMO: 0.3; NALP1 yeast inh: 29.0

How did COC(=O)c1cccc(N(C(=O)c2cnccn2)C(C(=O)NCc2ccccc2)c2ccco2)c1 (stereo unspecified) do in these assays?
PolyA inh: 5.8; NALP3 yeast inh: 20.9; Mot1-301 SUMO: 321.8*; NALP1 yeast inh: 12.0

How did Cc1c(NC(=O)c2cccc(F)c2)c(=O)n(-c2ccccc2)n1C do in these assays?
PolyA inh: 6.0; NALP3 yeast inh: 9.6; Mot1-301 SUMO: -7.2; NALP1 yeast inh: 20.9

How did CN(C)S(=O)(=O)c1cccc(C(=O)Nc2ccccc2)c1 do in these assays?
PolyA inh: -0.3; NALP3 yeast inh: 14.1; Mot1-301 SUMO: -26.5; NALP1 yeast inh: 31.8

What do the screens show for `Cc1cccc(-c2cnn(-c3ccccc3)c2N)c1`?
PolyA inh: -9.6; NALP3 yeast inh: 42.9; Mot1-301 SUMO: 12.6; NALP1 yeast inh: 28.2

What do the screens show for `CCOC(=O)C1CCCN(C(=O)Nc2c(-c3ccccc3)noc2C)C1` (stereo unspecified)?
PolyA inh: -8.5; NALP3 yeast inh: 9.7; Mot1-301 SUMO: 9.6; NALP1 yeast inh: 36.1*

Results for CNC(=O)CN1C(=O)CSc2ncccc21 ?
PolyA inh: -4.2; NALP3 yeast inh: -2.2; Mot1-301 SUMO: -6.3; NALP1 yeast inh: 40.7*

What do the screens show for `Cc1ccc(C2C(C#N)=C(N)Oc3n[nH]c(-c4cccnc4)c32)o1` (stereo unspecified)?
PolyA inh: 5.2; NALP3 yeast inh: 15.9; Mot1-301 SUMO: -5.8; NALP1 yeast inh: 3.7

What do the screens show for `CS(=O)(=O)N1CCC(C(=O)N2CCN(c3ccccc3F)CC2)CC1`?
PolyA inh: 7.5; NALP3 yeast inh: 6.7; Mot1-301 SUMO: 309.5*; NALP1 yeast inh: 6.6

What do the screens show for `O=C(COC(=O)c1cccnc1Cl)NCc1ccc(F)cc1`?
NALP3 yeast inh: 9.7; Mot1-301 SUMO: -2.9

What do the screens show for `Fc1ccc2cc(-c3ccsc3)ncc2c1`?
NALP3 yeast inh: 15.2; Mot1-301 SUMO: 282.4*

How did O=C(CN1CCN(Cc2ccc3c(c2)OCO3)CC1)c1c[nH]c2ccccc12 do in these assays?
PolyA inh: -11.0; NALP3 yeast inh: 11.2; Mot1-301 SUMO: 187.5; NALP1 yeast inh: 5.0

Results for O=C(NC(=S)Nc1ccc(F)c([N+](=O)[O-])c1)c1ccccc1F ?
PolyA inh: -30.6; NALP3 yeast inh: 2.8; Mot1-301 SUMO: 0.1; NALP1 yeast inh: -8.0

How did COc1ccc(C(=O)O/N=C(\N)c2cccc(C)c2)cc1OC do in these assays?
PolyA inh: -21.6; NALP3 yeast inh: 13.3; Mot1-301 SUMO: 232.7; NALP1 yeast inh: 15.7

What do the screens show for `CN(C)/C=C/C(=O)c1cccc([N+](=O)[O-])c1`?
PolyA inh: 1.6; NALP3 yeast inh: -0.2; Mot1-301 SUMO: 22.7; NALP1 yeast inh: 6.5

What do the screens show for `C=C(C)COc1ccc(-c2n[nH]c(C)c2-c2ccc(Br)cc2)c(O)c1`?
PolyA inh: 16.2; NALP3 yeast inh: 13.8; Mot1-301 SUMO: -15.2; NALP1 yeast inh: 13.1

How did Cc1sc2ncnc(N[C@@H](Cc3ccccc3)C(=O)O)c2c1C do in these assays?
PolyA inh: 3.8; NALP3 yeast inh: 0.2; Mot1-301 SUMO: -9.0; NALP1 yeast inh: 18.1

How did CSc1ccccc1NC(=O)CSc1nnc(CNC(=O)c2ccccc2F)n1C do in these assays?
PolyA inh: -14.5; NALP3 yeast inh: 6.7; Mot1-301 SUMO: 307.6*; NALP1 yeast inh: 12.7

Results for O=C(NNC(=O)c1ccncc1)Nc1cccc([N+](=O)[O-])c1 ?
PolyA inh: 10.0; NALP3 yeast inh: -0.5; Mot1-301 SUMO: 430.3*; NALP1 yeast inh: 8.1
